The whole screen tested about 360,000 compounds, of which about 8,200 (2.3%) were called active. The list comes from a sample in which actives are over-represented; it also holds similar structures and randomly drawn compounds. Values without a mark were called inactive. Cut-off read from the data, not from the text of the source: active = inhibition above about 27%; inactive = the rest.

This test deals with Fructose-bisphosphate aldolase (Mycobacterium tuberculosis (strain ATCC 25618 / H37Rv)) (UniProt P9WQA3). Put plainly: M. tuberculosis aldolase activity blockers – biochemical, fluorescence, strain H37Rv, primary screen (AID 588726).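 Note: 0% = vehicle and 100% = reference inhibitor.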 Conditions: purified M. tuberculosis FBA, fluorescence read-out, at 1 µM, stronger effect = higher value.
Fructose-bisphosphate aldolase (Mycobacterium tuberculosis (strain ATCC 25618 / H37Rv)), sequence (P9WQA3 whole entry, looked up): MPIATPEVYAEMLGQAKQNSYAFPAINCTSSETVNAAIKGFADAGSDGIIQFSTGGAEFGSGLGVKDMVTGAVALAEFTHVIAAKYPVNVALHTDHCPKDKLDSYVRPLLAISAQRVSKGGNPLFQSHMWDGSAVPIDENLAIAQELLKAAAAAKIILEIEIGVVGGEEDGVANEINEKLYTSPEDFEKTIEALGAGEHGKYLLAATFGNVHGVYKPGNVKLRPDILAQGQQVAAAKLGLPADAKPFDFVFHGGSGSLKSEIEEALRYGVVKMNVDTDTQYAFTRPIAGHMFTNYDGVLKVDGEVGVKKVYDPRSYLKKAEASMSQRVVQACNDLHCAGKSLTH
Consider `CC(C)N(C(=O)Cn1cc(S(=O)(=O)CC(=O)N2CCOCC2)c2ccccc21)C(C)C`, for which the inhibition is -1.92%.

Regarding `COc1ccc(C)cc1NC(=O)c1cc(-c2ccccc2)nc2c1cnn2C(C)C`, the inhibition was 1.87%.

For the compound `O=C(CSc1nc2ccccc2c(=O)n1Cc1ccc(F)cc1)NCC1CCCO1` (stereo unspecified), the inhibition is 2.15%.

Consider `CC[C@@]1(C(=O)OC)N[C@H](CN(C)C(C)=O)[C@@H]2C(=O)N(C)C(=O)[C@@H]21`, for which the inhibition was -0.4%.

On to `O=[N+]([O-])c1cccc(Nc2c3ccccc3nc3ccccc23)c1`, for which the inhibition was 122% (active).

`Oc1ccc(Br)cc1C=Nc1ccc2[nH]ncc2c1`: the inhibition was 39.7% (active).

For the compound `O=C(CN(Cc1ccc(Br)cc1)S(=O)(=O)c1ccccc1)NCc1ccncc1`, the inhibition is 3.05%.

`COc1ccc2cc(CCl)c(Cl)nc2c1`: the inhibition is 0.58%.

As for `O=C(NCC1CCCO1)c1cc2c([nH]c3ccccc32)c(-c2ccc(F)cc2)n1` (stereo unspecified), the inhibition is 14%.

Take `COc1cc2[nH]c(=O)n(CCC(=O)NC3CCN(Cc4ccccc4)CC3)c(=O)c2cc1OC`: the inhibition is 5.35%.

For `CC(=O)Nc1ccc(Oc2ccc3c(c2)C(=O)NC3=O)cc1`, the inhibition was 2.21%.

As for `CC(=O)Nc1cc2ccc(OC(C)=O)cc2oc1=O`, the inhibition is 179% (active).

With `N#Cc1ccc(C(c2ccc(C#N)cc2)n2cncn2)cc1`, the inhibition was 2.3%.

As to `CCOc1ccc(-n2c(SCC(N)=O)nnc2-c2ccco2)cc1`, the inhibition is 0.41%.

With `CCOC(=O)/C=C/C(=O)OCC(=O)NC(c1ccccc1)c1ccccc1`, the inhibition is 1.96%.

For the compound `CCN(CC)c1ccc(C(=O)c2cnc(/N=C/N(C)C)s2)cc1`, the inhibition is -0.9%.

On to `COC(=O)C1=NNC2(c3ccc(C)cc3)C(=O)N(c3cccc(C)c3C)C(=O)C12` (stereo unspecified), for which the inhibition was -2.73%.

Turning to `CN1c2ccc(C=O)c3c(C=O)ccc(c23)N(C)C1(C)C`, the inhibition is 62.1% (active).

With `O=S(=O)(c1ccc(Cl)cc1)c1nc(-c2ccccc2F)oc1NCCN1CCOCC1`, the inhibition was -1.99%.

Take `COc1ccc(C(=O)OCC(=O)Nc2ccc3[nH]c(=O)[nH]c3c2)c(OC)c1OC`: the inhibition was 5.97%.

For the compound `CC(=O)C1=C(O)C(=O)N(c2ccc(S(N)(=O)=O)cc2)C1c1ccccc1F` (stereo unspecified), the inhibition is 12.8%.

Regarding `CCCCCCCCCCCCN1[C@@H](CC(C)=O)c2cc(F)cc(F)c2S1(=O)=O`, the inhibition is -2.16%.

In the case of `CCOC(=O)C1CCCN(C(=O)CSc2nnc3nc(C)cc(C)n23)C1` (stereo unspecified), the inhibition is 7.69%.

For `O=C1C(=O)N(c2ccccc2)C(c2ccccc2)C1c1ccccc1` (stereo unspecified), the inhibition was 53% (active).

Regarding `Nn1c(SCC(=O)NC(=O)NC2CCCC2)nnc1-c1ccccc1F`, the inhibition is 0.25%.

On to `Cn1ncc2c(N3CCCCC3)nc(NCCCO)nc21`, for which the inhibition is -2.65%.

The inhibition is the relative decrease from the control value, in per cent.

The values are drawn from PubChem BioAssay AID588726 (The Scripps Research Institute Molecular Screening Center, 2011).
